Source: PubChem
Shown are actives, neighbours in structure and some others; about 4.8% of the full set was active somewhere.
ATXN2 expr inh = ATXN2 expression inhibition | HEK-293 ATXN2-luciferase reporter, luminescence, 24 h | Potency, µM (doses to about 57 µM), for inactives: at the top dose activity change, negative = inhibition, hits mostly inhibitors | 0.72% of 360,000 active | AID 1745845; further: potency means the concentration at half of the fitted maximal effect; on the % scale 0 is the no-effect control and ±100 the full control effect; nearly all actives have a fitted effect of over 55% in size
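qHTS (up to 57 uM final) was run with 24 h compound exposure of reporter cells at 37 °C. Each well was multiplexed: SteadyGlo luminescence measured ATXN2-luciferase expression after a fluorogenic Gly-Phe-AFC viability readout (25 uM final).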
S2 tox = viability counter-screen for ATXN expression inhibitors. Potency, µM (series often up to 56.7 µM), most hits filed as cytotoxic. 0.49% of 400,000 active. S2 cells (HEK-293 line with an ATXN2-luciferase reporter) viability, CellTiter-Fluor protease fluorescence, 24 h; further: potency means the concentration at half of the fitted maximal effect; nearly all actives have a fitted effect of over 40% in size
D3 antag = D3 dopamine receptor (human) antagonism. P35462. D3R cells, DiscoveRx beta-arrestin luminescence, antagonist mode; stronger effect = lower value. max response, negative = inhibition, %. 2.5% of 360,000 active. AID 652054; in the data active means max response below about -50%; inconclusive means no clear call, values can overlap the other calls; further: on the % scale 0 is the no-effect control and ±100 the full control effect
Target sequence (P35462 whole entry, looked up): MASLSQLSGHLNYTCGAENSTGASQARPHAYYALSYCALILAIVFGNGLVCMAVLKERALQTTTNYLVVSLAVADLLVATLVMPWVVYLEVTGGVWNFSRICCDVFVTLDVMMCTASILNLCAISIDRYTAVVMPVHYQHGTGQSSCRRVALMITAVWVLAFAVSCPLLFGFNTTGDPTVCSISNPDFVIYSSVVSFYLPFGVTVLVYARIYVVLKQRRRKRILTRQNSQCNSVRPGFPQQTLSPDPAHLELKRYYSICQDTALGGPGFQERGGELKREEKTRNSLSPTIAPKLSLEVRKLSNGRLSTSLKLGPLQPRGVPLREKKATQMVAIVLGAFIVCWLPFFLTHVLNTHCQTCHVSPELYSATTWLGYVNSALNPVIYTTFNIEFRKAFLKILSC
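Cells plated overnight at 1500 cells/well, then exposed to library compounds with dopamine controls for 90 minutes at 37 degrees C. DiscoveRx reagent added for 30–60 minutes at room temperature; luminescence read, quantitative HTS format.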
D3 ag = D3 dopamine receptor (human) agonism. max activation, %. AID 652048. P35462. 0.58% of 410,000 active. D3R DiscoveRx beta-arrestin cells, luminescence, 90 min; in the data active means max activation above about 30%; further: 0% is about no effect
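Cells at 1500/well, incubated overnight, then treated with pinned compounds (dopamine as control) for 90 min at 37 degrees C. DiscoveRx reagent added for 30 - 60 minutes at room temperature; luminescence read.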
HepG2 tox = kills HepG2 cells in TGF-b inhibitor counter-screen; HepG2 CAGA-GFP viability, ATP luminescence, 18 h; Potency, µM (highest dose often 46.1 µM), inactives show top-dose activity change, negative = cytotoxicity, usual class: cytotoxic; 0.76% of 410,000 active; further: potency means the concentration at half of the fitted maximal effect
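HepG2 CAGA-GFP cells (1000/well, DMEM with 1% FBS) received compound, then TGF-beta at 500 pg/mL final, and were incubated 18 hours at 37 degrees C. Viability was read by CellTiter-Glo luminescence. Media-only wells were set as complete cell-killing and DMSO as no toxicity.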
TGFb SMAD3 inh = inhibitors of TGF-b signaling | HepG2 CAGA-GFP TGF-b/SMAD3 reporter, GFP fluorescence, 18 h; TGF-beta stimulated, 500 pg/mL final | Potency, µM (doses to about 46.1 µM), for the others: at the highest dose activity, negative = inhibition, most hits filed as inhibitors | 1.2% of 410,000 active | AID 588855; further: potency means the concentration at half of the fitted maximal effect; on the % scale 0 is the no-effect control and ±100 the full control effect; nearly all actives have a fitted effect of over 65% in size
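HEPG2 CAGA-GFP cells (1000/well, DMEM with 1% FBS) were pre-incubated 2 h at 37 degrees C, given compound by pin tool, then stimulated with TGF-beta at 500 pg/mL final for 18 h before per-cell GFP fluorescence imaging.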
* hit, by the source's call. Unless noted, the call rests on the fitted dose curve; in most records, active means well fitted curve in the direction sought with a large enough effect; inconclusive means small, poorly fitted or top-dose-only effect, or another doubt; inactive means no such curve, though single readings can be large; an effect the other way counts as inactive or inconclusive.

Results for CC1=NN(C(N)=S)C(=O)C1N=Nc1ccccc1C (configuration not stated) ?
ATXN2 expr inh: 3%; S2 tox: inactive; D3 antag: -89*; D3 ag: 7; HepG2 tox: -11%; TGFb SMAD3 inh: -4%

What do the screens show for `COc1ccc(-c2ccc(-c3noc(-c4ccco4)n3)c(OC)n2)cc1`?
ATXN2 expr inh: 0%; S2 tox: inactive; D3 antag: 28; D3 ag: 37*; HepG2 tox: -54%; TGFb SMAD3 inh: 2%

Results for CN1N/C(=C\c2ccccc2)N=C2C(=O)N(C)C(=O)N=C21 ?
HepG2 tox: 1.1µM*; TGFb SMAD3 inh: -109%

How did COc1cc(OC)c(NC(=O)CC(c2cccs2)N2Cc3ccccc3C2=O)cc1Cl (configuration not stated) do in these assays?
ATXN2 expr inh: -19%; S2 tox: inactive; D3 ag: -11; HepG2 tox: -54%; TGFb SMAD3 inh: -59%

Results for Cc1cccc(CN2CCN(CC(=O)N3CCCC3)C2=O)c1 ?
ATXN2 expr inh: -3%; S2 tox: inactive; D3 antag: 17; D3 ag: 2; HepG2 tox: 2%; TGFb SMAD3 inh: 16%

Results for COc1cc(/C=C/CN2CCC(CO)(CC3CCCCO3)CC2)ccc1O (configuration not stated) ?
ATXN2 expr inh: 3%; S2 tox: inactive; D3 antag: -67*; D3 ag: -53; HepG2 tox: -5%; TGFb SMAD3 inh: -1%

How did CCOC(=O)c1ccc(NC(=O)c2c(NCc3cc(OC)c(OC)cc3OC)sc3c2CCCC3)cc1 do in these assays?
ATXN2 expr inh: -19%; S2 tox: 32µM*; D3 ag: -1; HepG2 tox: -26%; TGFb SMAD3 inh: 0%

Results for COc1ccc(-c2cccc3c2OC(CNC(=O)c2ccc4c(c2)OCO4)C3)nn1 (configuration not stated) ?
S2 tox: inactive

How did O=C1/C(=C\c2ccccc2)CN(C(=O)CCN2CCCCC2)C/C1=C/c1ccccc1 do in these assays?
ATXN2 expr inh: inconclusive; S2 tox: inconclusive; D3 antag: -62*; D3 ag: -8; HepG2 tox: -106%; TGFb SMAD3 inh: 16µM*

How did O=C(CSc1nnc2ccccn12)NCCc1ccc(F)cc1 do in these assays?
ATXN2 expr inh: 10%; S2 tox: inactive; D3 antag: -3; D3 ag: 8; HepG2 tox: -3%; TGFb SMAD3 inh: 0%

What do the screens show for `O=c1c2cccnc2n(Cc2ccc(Cl)cc2)c(=O)n1Cc1ccc(F)cc1`?
ATXN2 expr inh: 8%; S2 tox: inactive; D3 ag: 1; HepG2 tox: 3%; TGFb SMAD3 inh: -3%

How did CCCc1ccc(S(=O)(=O)NCC2CCCN2CC)cc1 (configuration not stated) do in these assays?
ATXN2 expr inh: -12%; S2 tox: inactive; D3 antag: -9; D3 ag: -11; HepG2 tox: 2%; TGFb SMAD3 inh: 10%

What do the screens show for `c1ccc(Cn2nnnc2C(c2cccs2)N2CCSCC2)cc1` (configuration not stated)?
ATXN2 expr inh: -1%; S2 tox: inactive; D3 antag: -23; D3 ag: -18; HepG2 tox: 1%; TGFb SMAD3 inh: 3%

What do the screens show for `Cc1nn(S(=O)(=O)c2ccc(C(C)C)cc2)c(C)c1S(=O)(=O)N1CCCCCC1`?
ATXN2 expr inh: 13%; S2 tox: inactive; D3 ag: 4; HepG2 tox: 3%; TGFb SMAD3 inh: 0%

What do the screens show for `C#CCN(C[C@@H]1[C@@H](OC(=O)Nc2cccs2)[C@@H](OC(=O)Nc2cccs2)Cn2c(=O)ccc(=O)n21)S(=O)(=O)c1ccc(C)cc1`?
ATXN2 expr inh: 3.5µM*; S2 tox: 3.5µM*; D3 antag: -4; D3 ag: -2; HepG2 tox: 5µM*; TGFb SMAD3 inh: 5.6µM*

Results for CCC(C)c1ccc(NC(=S)Nc2ccc(OC)cc2C)cc1 (configuration not stated) ?
ATXN2 expr inh: 1%; S2 tox: inactive; D3 antag: -133*; D3 ag: 23; HepG2 tox: -43%; TGFb SMAD3 inh: inconclusive

Results for COc1ccc(N(Cc2ccccc2)C(=O)c2nc(SC)ncc2Cl)cc1 ?
ATXN2 expr inh: inconclusive; S2 tox: inactive; D3 ag: -19; HepG2 tox: -30%; TGFb SMAD3 inh: 13µM*

Results for C=CCc1ccc(OCCCN2CCCC(C)C2)c(OC)c1 (configuration not stated) ?
ATXN2 expr inh: -3%; S2 tox: inactive; D3 antag: -79*; D3 ag: -9; HepG2 tox: -22%; TGFb SMAD3 inh: -17%

How did CCOCCCNC(=O)/C(C#N)=C/c1ccc([N+](=O)[O-])o1 do in these assays?
ATXN2 expr inh: inconclusive; S2 tox: 19µM*; D3 antag: -27; D3 ag: -5; HepG2 tox: -5%; TGFb SMAD3 inh: -27%

What do the screens show for `CCc1ccc(S(=O)(=O)c2cn(C)c3cc(N4CCC(C)CC4)c(F)cc3c2=O)cc1`?
D3 ag: 6; HepG2 tox: -1%; TGFb SMAD3 inh: -10%

How did C/C(=N\NC(=O)c1cc(C)nc2ccccc12)c1ccncc1 do in these assays?
ATXN2 expr inh: -6%; S2 tox: inactive; D3 antag: -14; D3 ag: -8; HepG2 tox: -5%; TGFb SMAD3 inh: 0%

How did Cc1ccc2[nH]c(CN3CCC(CO)(CC4CCCCO4)CC3)c(C)c2c1 (configuration not stated) do in these assays?
ATXN2 expr inh: 70%; S2 tox: inactive; D3 antag: -61*; D3 ag: -24; HepG2 tox: -10%; TGFb SMAD3 inh: 0%

What do the screens show for `O=C1C=C(c2cccc(OCc3ccccc3)c2)C[C@@H](c2ccc3c(c2)OCO3)C1`?
ATXN2 expr inh: -18%; S2 tox: inactive; D3 antag: -11; D3 ag: 35*; HepG2 tox: -1%; TGFb SMAD3 inh: 10%

What do the screens show for `COC(=O)[C@@H]1C[C@@H](NC(=O)c2cnsn2)CN1Cc1ccc(Cl)cc1`?
S2 tox: inactive
